# Measured values: PMC5540273 (PLoS ONE, 2017)
# Read-outs that look alike come from different tables or passages of the source.
# Legend:
# DCAMKL2 = system: T1, DCAMKL2; conditions: concentration: 1 μM, replicates: in singlicate; n = 1
# T1 construct: gene DCLK2
# DCAMKL3 = system: T2, DCAMKL3; conditions: concentration: 1 μM, replicates: in singlicate; n = 1
# T2 construct: gene DCLK3
# DDR1 = conditions: concentration: 1 μM, replicates: in singlicate; n = 1
# DDR2 = conditions: concentration: 1 μM, replicates: in singlicate; n = 1
# DLK = system: T3, DLK; conditions: concentration: 1 μM, replicates: in singlicate; n = 1
# T3 construct: gene MAP3K12
# DMPK2 = system: T4, DMPK2; conditions: n = 1
# T4 construct: gene CDC42BPG
# DMPK = conditions: concentration: 1 μM, replicates: in singlicate; n = 1
# DRAK1 = system: T5, DRAK1; conditions: concentration: 1 μM, replicates: in singlicate; n = 1
# T5 construct: gene STK17A
# DRAK2 = system: T6, DRAK2; conditions: concentration: 1 μM, replicates: in singlicate; n = 1
# T6 construct: gene STK17B
# DYRK1A = conditions: concentration: 1 μM, replicates: in singlicate; n = 1
# DYRK1B = conditions: concentration: 1 μM, replicates: in singlicate; n = 1
# DYRK2 = conditions: concentration: 1 μM, replicates: in singlicate; n = 1
# EGFR = conditions: concentration: 1 μM, replicates: in singlicate; n = 1
# EIF2AK1 = conditions: concentration: 1 μM, replicates: in singlicate; n = 1
# EPHA1 = conditions: concentration: 1 μM, replicates: in singlicate; n = 1
# EPHA2 = conditions: concentration: 1 μM, replicates: in singlicate; n = 1
# EPHA3 = conditions: concentration: 1 μM, replicates: in singlicate; n = 1
# EPHA4 = conditions: concentration: 1 μM, replicates: in singlicate; n = 1
# EPHA5 = conditions: concentration: 1 μM, replicates: in singlicate; n = 1
# EPHA6 = conditions: concentration: 1 μM, replicates: in singlicate; n = 1
# [1] = concentration: 1 μM, replicates: in singlicate
# 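Note: KINOMEscan kinase panel screen.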
smiles,measurement,setting,value
Nc1ncc(-c2ccc3nccc(-c4ccncc4)c3c2)cc1S(=O)(=O)N1CCOCC1 [GSK1627798],%Inh,DCAMKL2,22%
same,%Inh,DCAMKL3,0%
same,%Inh,DDR1,0%
same,%Inh,DDR2,0%
same,%Inh,DLK,32%
same,%Inh,DMPK2; [1],0%
same,%Inh,DMPK,0%
same,%Inh,DRAK1,0%
same,%Inh,DRAK2,0%
same,%Inh,DYRK1A,28%
same,%Inh,DYRK1B,0%
same,%Inh,DYRK2,21%
same,%Inh,EGFR,18%
same,%Inh,EIF2AK1,0%
same,%Inh,EPHA1,4%
same,%Inh,EPHA2,4%
same,%Inh,EPHA3,0%
same,%Inh,EPHA4,0%
same,%Inh,EPHA5,0%
same,%Inh,EPHA6,5%
CCCCc1nn2ncccc2c1-c1ccnc(Nc2ccc(N3CCN(C)CC3)cc2)n1 [GW684941],%Inh,DCAMKL2,25%
same,%Inh,DCAMKL3,2%
same,%Inh,DDR1,100%
same,%Inh,DDR2,96.2%
same,%Inh,DLK,47%
same,%Inh,DMPK2; [1],50%
same,%Inh,DMPK,0%
same,%Inh,DRAK1,5%
same,%Inh,DRAK2,0%
same,%Inh,DYRK1A,17%
same,%Inh,DYRK1B,20%
same,%Inh,DYRK2,3%
same,%Inh,EGFR,81%
same,%Inh,EIF2AK1,0%
same,%Inh,EPHA1,88%
same,%Inh,EPHA2,42%
same,%Inh,EPHA3,9%
same,%Inh,EPHA4,29%
same,%Inh,EPHA5,0%
same,%Inh,EPHA6,40%
CCS(=O)(=O)c1ccc(OC)c(Nc2nccc(-c3c(-c4cccc(NC(=O)c5c(F)cccc5F)c4)nn4ncccc34)n2)c1 [GSK326180],%Inh,DCAMKL2,0%
same,%Inh,DCAMKL3,1%
same,%Inh,DDR1,90%
same,%Inh,DDR2,8%
same,%Inh,DLK,0%
same,%Inh,DMPK2; [1],78%
same,%Inh,DMPK,0%
same,%Inh,DRAK1,0%
same,%Inh,DRAK2,1%
same,%Inh,DYRK1A,12%
same,%Inh,DYRK1B,0%
same,%Inh,DYRK2,16%
same,%Inh,EGFR,99.3%
same,%Inh,EIF2AK1,0%
same,%Inh,EPHA1,23%
same,%Inh,EPHA2,0%
same,%Inh,EPHA3,12%
same,%Inh,EPHA4,100%
same,%Inh,EPHA5,0%
same,%Inh,EPHA6,100%
Nc1ncc(-c2cccnc2)c2scc(-c3ccc4c(c3)CCN4C(=O)Cc3ccccc3)c12 [GSK683281],%Inh,DCAMKL2,1%
same,%Inh,DCAMKL3,34%
same,%Inh,DDR1,63%
same,%Inh,DDR2,0%
same,%Inh,DLK,6%
same,%Inh,DMPK2; [1],72%
same,%Inh,DMPK,4%
same,%Inh,DRAK1,1%
same,%Inh,DRAK2,0%
same,%Inh,DYRK1A,23%
same,%Inh,DYRK1B,27%
same,%Inh,DYRK2,24%
same,%Inh,EGFR,16%
same,%Inh,EIF2AK1,25%
same,%Inh,EPHA1,13%
same,%Inh,EPHA2,8%
same,%Inh,EPHA3,0%
same,%Inh,EPHA4,7%
same,%Inh,EPHA5,0%
same,%Inh,EPHA6,11%
CCn1c(-c2nonc2N)nc2c(C#CC(C)(C)O)nc(OC[C@H](N)c3ccccc3)cc21 [GSK943949],%Inh,DCAMKL2,0%
same,%Inh,DCAMKL3,19%
same,%Inh,DDR1,4%
same,%Inh,DDR2,12%
same,%Inh,DLK,0%
same,%Inh,DMPK2; [1],0%
same,%Inh,DMPK,0%
same,%Inh,DRAK1,13%
same,%Inh,DRAK2,19%
same,%Inh,DYRK1A,4%
same,%Inh,DYRK1B,0%
same,%Inh,DYRK2,9%
same,%Inh,EGFR,12%
same,%Inh,EIF2AK1,0%
same,%Inh,EPHA1,2%
same,%Inh,EPHA2,5%
same,%Inh,EPHA3,0%
same,%Inh,EPHA4,0%
same,%Inh,EPHA5,0%
same,%Inh,EPHA6,0%
COc1cccc(C(=O)Nc2cccc(Oc3ccc4nc(NC(=O)C5CC5)cn4n3)c2)c1,%Inh,DCAMKL2,17%
same,%Inh,DCAMKL3,49%
same,%Inh,DDR1,100%
same,%Inh,DDR2,99.7%
same,%Inh,DLK,18%
same,%Inh,DMPK2; [1],27%
same,%Inh,DMPK,0%
same,%Inh,DRAK1,0%
same,%Inh,DRAK2,24%
same,%Inh,DYRK1A,0%
same,%Inh,DYRK1B,19%
same,%Inh,DYRK2,9%
same,%Inh,EGFR,78%
same,%Inh,EIF2AK1,0%
same,%Inh,EPHA1,42%
same,%Inh,EPHA2,98.7%
same,%Inh,EPHA3,62%
same,%Inh,EPHA4,79%
same,%Inh,EPHA5,57%
same,%Inh,EPHA6,68%
CCn1c(-c2nonc2N)nc2c(C#CC(C)(C)O)ncc(OCCCCN)c21.O=C(O)C(F)(F)F.O=C(O)C(F)(F)F [GSK507274],%Inh,DCAMKL2,34%
same,%Inh,DCAMKL3,98.7%
same,%Inh,DDR1,0%
same,%Inh,DDR2,0%
same,%Inh,DLK,1%
same,%Inh,DMPK2; 1 µM,0%
same,%Inh,DMPK,0%
same,%Inh,DRAK1,0%
same,%Inh,DRAK2,2%
same,%Inh,DYRK1A,25%
same,%Inh,DYRK1B,0%
same,%Inh,DYRK2,8%
same,%Inh,EGFR,9%
same,%Inh,EIF2AK1,27%
same,%Inh,EPHA1,20%
same,%Inh,EPHA2,43%
same,%Inh,EPHA3,38%
same,%Inh,EPHA4,8%
same,%Inh,EPHA5,0%
same,%Inh,EPHA6,20%
Cc1cccc(NC(=O)Nc2ccc(Oc3ncnc4ccn(C)c34)cc2)c1,%Inh,DCAMKL2,0%
same,%Inh,DCAMKL3,0%
same,%Inh,DDR1,99.3%
same,%Inh,DDR2,98.7%
same,%Inh,DLK,0%
same,%Inh,DMPK2; [1],0%
same,%Inh,DMPK,0%
same,%Inh,DRAK1,0%
same,%Inh,DRAK2,0%
same,%Inh,DYRK1A,0%
same,%Inh,DYRK1B,9%
same,%Inh,DYRK2,0%
same,%Inh,EGFR,1%
same,%Inh,EIF2AK1,0%
same,%Inh,EPHA1,0%
same,%Inh,EPHA2,0%
same,%Inh,EPHA3,17%
same,%Inh,EPHA4,0%
same,%Inh,EPHA5,9%
same,%Inh,EPHA6,28%
Cc1ccc(C)c(NC(=O)NC2CCN(c3ccnc(Nc4ccc(F)cc4)n3)C2)c1 (stereo not drawn) [GSK1379720],%Inh,DCAMKL2,0%
same,%Inh,DCAMKL3,3%
same,%Inh,DDR1,0%
same,%Inh,DDR2,25%
same,%Inh,DLK,0%
same,%Inh,DMPK2; [1],0%
same,%Inh,DMPK,0%
same,%Inh,DRAK1,10%
same,%Inh,DRAK2,0%
same,%Inh,DYRK1A,10%
same,%Inh,DYRK1B,0%
same,%Inh,DYRK2,8%
same,%Inh,EGFR,0%
same,%Inh,EIF2AK1,0%
same,%Inh,EPHA1,18%
same,%Inh,EPHA2,0%
same,%Inh,EPHA3,0%
same,%Inh,EPHA4,0%
same,%Inh,EPHA5,0%
same,%Inh,EPHA6,0%
